Compounds with a hit are over-represented: about 21% of the library has one in this group of screens.
Cycloheximide cs: Cycloheximide Counterscreen for Small Molecule Inhibitors of Shiga Toxin | cell reporter, cycloheximide protein synthesis inhibition counterscreen | max response, % | hit rate 12% among 300,000 | AID 2314, 2010; in the data active means max response mostly above about 13%, no sharp cut-off; inactive means mostly below about 14%; further: read at 38.3 µM for the half of the compounds with a filed dose; 0% is about no effect
Pf growth 96h: Primary qHTS for delayed death inhibitors of the malarial parasite plastid, 96 hour incubation. P. falciparum luciferase reporter growth, 96 h. Potency, µM (series often up to 28.7 µM), for the others: at the top dose activity change, negative = inhibition, actives largely listed as inhibitors. hit rate 6.9% among 320,000. AID 504834, 2011; further: potency means the concentration at half of the fitted maximal effect; on the % scale 0 is the no-effect control and ±100 the full control effect
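Two parasite generations (96 h, 37 C, 5% CO2) of compound exposure in infected erythrocytes (0.05% parasitemia, 2% hematocrit). Luciferase-reporter P. falciparum; decreased luminescence indicates inhibited growth, aimed at apicoplast-acting delayed death.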
NS1 inh: qHTS Assay for Inhibitors of Influenza NS1 Protein Function. Potency, µM (top dose mostly 46.1 µM), for the others: at the highest dose activity, positive = more growth. hit rate 0.4% among 270,000; calls by dose curve; further: potency means the concentration at half of the fitted maximal effect; actives are rising curves; nearly all actives have a fitted effect of over 50% in size
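Recovery from NS1-induced slow growth read by OD600 in budding yeast switched to galactose assay medium (pH 6.0, -URA) at 1:100 dilution. Compound 23 nl per well; the matching strain lacking NS1 serves as control.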
Sm TGR block: qHTS Assay for the Inhibitors of Schistosoma Mansoni Peroxiredoxins | Schistosoma mansoni thioredoxin glutathione reductase (TGR), Q962Y6 | purified TGR, DTNB reduction, TNB absorbance 405 nm | Potency, µM (top dose mostly 114 µM), inactives show at the top dose activity change, negative = inhibition, actives largely listed as inhibitors | hit rate 3% among 360,000; further: potency means the concentration at half of the fitted maximal effect; on the % scale 0 is the no-effect control and ±100 the full control effect; nearly all actives have a fitted effect of over 60% in size
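First, TGR (20 nM dispensed) and NADPH were mixed with compound. Second, a 15 min room-temperature incubation followed. Third, further NADPH and then DTNB were added to start the reaction. Finally, TNB absorbance was monitored kinetically.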
Shiga inhibitor: A qHTS for Small Molecule Inhibitors of Shiga Toxin; Vero cells, Shiga toxin protein synthesis inhibition reporter; inhibition, % at 38.7 µM; hit rate 9.2% among 290,000; in the data active means inhibition mostly above about 28%, no sharp cut-off; inactive means mostly below about 43%; further: 0% is about no effect
Pf growth 48h: Primary qHTS for delayed death inhibitors of the malarial parasite plastid, 48 hour incubation; P. falciparum luciferase growth in erythrocytes, 48 h; Potency, µM (series often up to 28.7 µM), for inactives: at the top dose activity change, negative = inhibition, usual class: inhibitors; hit rate 5.9% among 310,000; further: potency means the concentration at half of the fitted maximal effect; on the % scale 0 is the no-effect control and ±100 the full control effect
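Luminescence readout; reporter = integrated firefly luciferase in P. falciparum. RBC culture at 2% hematocrit, 0.1% parasitemia final, 37 C/5% CO2; decreased signal taken as growth inhibition.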
* = called active by the depositor; ? = inconclusive; nt = no result given; + = active, no number; [ ] = another dose, or the depositor's remark. Unless noted, the call rests on the fitted dose curve; in most records, active means well fitted curve in the direction sought with a large enough effect; inconclusive means small, poorly fitted or top-dose-only effect, or another doubt; inactive means no such curve, though single readings can be large; an effect the other way counts as inactive or inconclusive.

SMILES | Cycloheximide cs | Pf growth 96h | NS1 inh | Sm TGR block | Shiga inhibitor | Pf growth 48h
COc1ccc(-n2nnnc2SCC(=O)Nc2nc3c(s2)CCCC3)cc1 | 3 | 93% | 10% | 5% | -6 | 1%
CCOc1ccc(CCNC(=O)c2[nH]c3cc(OC)ccc3c2Sc2ccccc2)cc1OCC | nt | nt | nt | 4% | nt | nt
Cn1ncc(Cl)c1C(=O)Nc1sc2c(c1C(N)=O)CCC2 | 0 | -1% | -6% | ? | -2 | 36%
CC(=O)c1c(C)[nH]c(C(=O)Nc2ccc(Cl)c(S(=O)(=O)N(C)C)c2)c1C | 24* | ? | 0% | 4% | 109* | ?
COc1cccc2cc(C(=O)OCC(=O)NCc3ccc4c(c3)OCO4)c(=O)oc12 | 38* | 23% | -3% | -4% | 67* | 11%
O=C(NCC1CCCO1)c1cc2nc(-c3ccco3)cc(C(F)(F)Cl)n2n1 (stereo unspecified) | -4 | 48% | -3% | 45µM* | 16 | -12%
N#Cc1c(-c2ccc(F)cc2)cc(-c2cccnc2)nc1N | -1 | 28% | 1% | -3% | -5 | 22%
CCN(CC)c1ccc(NC(=O)C2CCCN(S(=O)(=O)c3ccc4c(c3)oc(=O)n4C)C2)c(C)c1 (stereo unspecified) | nt | nt | nt | -7% | nt | nt
Cc1cccc(NS(=O)(=O)c2ccc3c(c2)CC(C)N3C(=O)C2CCC2)c1C (stereo unspecified) | nt | nt | nt | 1% | nt | nt
O=C(NCCCNC(=O)c1ccc(-c2cc(Cl)ccc2Cl)o1)c1cnccn1 | -1 | ? | -25% | -32% | -3 | -13%
CCOc1ccc2ccccc2c1C1NC(=S)N(C)C(C)=C1C(=O)OC (stereo unspecified) | -2 | 3.3µM* | 24% | -2% | 27 | ?
Cc1ccccc1OCCCC(=O)Nc1ccc2c(c1)OCO2 | 32* | 21% | -9% | -4% | + | 8%
CN1CCN(CCNC(=O)Cn2c(=O)c3cccn3c3ccc(F)cc32)CC1 | -12 | -15% | 7% | ? | -2 | 9%
COCCCNC(=O)CN1C(=O)/C(=C/c2ccccc2)Sc2ccccc21 | -3 | -12% | -34% | 1% | 3 | -21%
Cc1c(C(=O)O)sc2ncn(C)c(=O)c12 | -2 | ? | 3% | 6% | 0 | 23%
OC(c1ccccc1)(c1ccccc1)C1CCNCC1 | -5 | 13% | 10% | ? | -25 | -21%[12.8 µM]
COc1ccc(-c2ccn(-c3cccc(F)n3)n2)cc1 | 48* | -43% | 15% | 28µM* | 98* | -13%
O=C1CC(c2ccccc2Cl)c2c(sc3c(=O)[nH]c(CCl)nc23)N1 (stereo unspecified) | -1 | ? | 0% | 25µM* | -1 | -17%
COc1ccc(C(=O)CSc2ncnc3nc[nH]c23)cc1 | 3 | 13% | 5% | 8% | 14 | -1%
CC(C)OP(C)(=O)CN1CCN(CP(C)(=O)OC(C)C)CC1 (stereo unspecified) | 0 | 0.52µM* | 6% | 4% | -8 | 8%
COC(=O)c1ccc(Cn2c(SCc3cccc(C)c3)nc3ccncc32)cc1 | nt | nt | nt | -2% | nt | nt
O=C(COC(=O)c1cncc(Br)c1)NC1CCCCC1 | -6 | 79% | nt | -2% | 2 | ?
CC1CCC/C(=N\NC(=S)Nc2ccccc2)C1 (stereo unspecified) | 79* | -4% | 7% | -25% | 102* | 18%
COc1ccc(N=C2C(=O)N3c4c(cccc42)C(C)=CC3(C)C)cc1 | -3 | 12µM* | -33% | -7% | -5 | ?
CCCn1c(C(C)Nc2nc(-c3ccc(C)cc3)cs2)nc2ccccc21 (stereo unspecified) | 3 | 9.3µM* | 16% | 2% | 23 | ?
SMILES | Cycloheximide cs | Pf growth 96h | NS1 inh | Sm TGR block | Shiga inhibitor | Pf growth 48h
O=C(O)c1cccc(Nc2nc(N3CCOCC3)nc(N3CCOCC3)n2)c1 | -3 | -5% | 18% | -2% | -9 | -13%
Cc1ccc(NC(=O)Cn2cc(C(=O)c3ccco3)c3ccccc32)c(C)c1 | nt | nt | nt | 0% | nt | nt
CCOC(=O)n1c(=O)oc2cc(S(=O)(=O)N3CCOCC3)ccc21 | -10 | nt | -3% | 1% | -17 | 15%
COc1cccc(C(=O)NC(=O)Nc2cc(C)on2)c1 | 56* | ? | nt | 1% | 71* | 339%
CC(=O)Nc1cccc(OCc2ccc(S(=O)(=O)Cc3ccccc3)cc2)c1 | 40* | ? | 7% | -3% | 64* | -20%
COc1ccccc1NC(=O)c1csc2c1CCC(C)C2 (stereo unspecified) | 51* | ? | -2% | 50µM* | 67* | -80%
COc1cc(/C=C(\C#N)c2nc3ccccc3c(=O)[nH]2)cc(OC)c1OC | nt | nt | nt | 0% | nt | nt
COc1ccc2c(c1)c(C(=O)CN1CCC3(CC1)OCCO3)c(C)n2C | -1 | ? | ? | -24% | -11 | -10%
FC(F)(F)c1ccc(-n2cnc3ccccc32)nc1 | 33* | -24% | -13% | -24% | 46* | 16%
CNC(=O)NC(=O)CSc1ccc(S(=O)(=O)N(C)C2CCCCC2)cn1 | nt | 8% | nt | -10% | nt | ?
C[C@](N)(Cc1ccc(O)c(O)c1)C(=O)O | -1 | ? | -10% | 22µM* | -7 | 22%
CCOC(=O)c1c(NC(=O)Cc2cccs2)sc2c1CCCC2 | 1 | 18% | -7% | 0% | -22 | -18%
COc1cc(/C=C/C(=O)OCC(=O)NC(=O)NC23CC4CC(CC(C4)C2)C3)ccc1OCC#N | -3 | ? | 24% | -2% | -7 | 15µM*
COc1ccc(-c2cc(C(=O)Nc3cnn(Cc4ccc(F)cc4)c3)no2)cc1OC | nt | nt | nt | -7% | nt | nt
CCCCCCOC(=O)c1cccnc1 | nt | -11% | nt | nt | nt | -3%
Clc1cccc(CSc2nnc(-c3ccccn3)n2Cc2ccco2)c1 | -3 | ? | -95% | 40µM* | -3 | ?
COc1cccc(NC(=O)c2nc(S(C)(=O)=O)ncc2Cl)c1 | 16 | 30% | -11% | 10µM* | 38 | 13%
C1CNC(C23CC4CC(CC(C4)C2)C3)=N1 | 25 | -20% | nt | 26% | 56* | 7%
O=C(CSc1nc2ccsc2c(=O)n1NC(=O)c1ccccc1)Nc1nccs1 | 41* | -18% | 3% | -2% | 36* | 227%
NC(N)=N/N=C/c1cn(-c2ccccc2)nc1-c1cccs1 | 15 | 0.52µM* | nt | 1% | 10 | 2.6µM*
C=C1CCC(O)C/C1=C/C=C1\CCC[C@]2(C)[C@@H]([C@H](C)/C=C/[C@H](C)C(C)C)CC[C@@H]12 (stereo partly specified) | nt | ? | nt | nt | nt | -18%
Cc1c(C(=O)O)sc(S(=O)(=O)N2CCN(C(=O)Cc3ccc(F)cc3)CC2)c1C(=O)O | nt | 12% | nt | 4% | nt | -16%
O=C(/C=C/c1ccccc1)Nc1nc2n(n1)C(c1ccc(F)cc1)C=C(c1ccccc1)N2 (stereo unspecified) | nt | nt | nt | -12% | nt | nt
CCCCCOC(=O)c1ccc(OC(=O)c2cncc(Br)c2)cc1 | 21* | 0% | -9% | 9% | 27 | 54%

Assay outcomes (PubChem BioAssay)
